Among the data in PubChem BioAssay (Tox21) are Potency and outcome values, retold here.

Assay [1] concerns the target Progesterone receptor (Homo sapiens) (UniProt P06401). The experiment in a line: qHTS assay to identify small molecule agonists of the progesterone receptor (PR) signaling pathway (AID 1346784; calls by dose curve; note: nearly all actives have a fitted effect of over 30% in size). Put shortly: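 Using charcoal-stripped serum (2%) to limit endogenous steroids, PR-UAS-bla HEK 293T cells received compounds for 16 hr at 37C after 6 hr plating; beta-lactamase FRET fluorescence was recorded following 2 hr substrate loading at room temperature.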
For orientation: Quantitative high-throughput screening tests each substance at several concentrations.

Assay [2] has the same target. Put plainly: qHTS assay to identify small molecule antagonists of the progesterone receptor (PR) signaling pathway (AID 1346795; active = well fitted inhibition curve with a large enough effect in the signal ratio in the repeat runs, not every such curve was filed as active; the % refers to the signal ratio; note: potency is the fitted concentration of half-maximal effect). Put shortly: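 Inhibition of R5020-induced (1 nM final) beta-lactamase reporter signal in PR-UAS-bla HEK293T cells was scored by FRET fluorescence after overnight (16 hr) compound treatment.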
The nature of assay [3]: qHTS assay to identify small molecule antagonists of the progesterone receptor (PR) signaling pathway - cell viability counter screen (AID 1346798). Note: series mostly up to about 92 µM; nearly all actives have a fitted effect of over 50% in size. In a few lines: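 ATP content as viability readout: CellTiter-Glo luminescence, 30 min room temperature, in PR-UAS-bla HEK293T cells after 16 hr compound/R5020 treatment at 37C and 5% CO2.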
Assay [4] is described as follows: qHTS assay to identify small molecule agonists of the progesterone receptor (PR) signaling pathway - cell viability counter screen (AID 1346799; calls by dose curve; note: nearly all actives have a fitted effect of over 45% in size). In a few lines:
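Cytotoxicity in PR-bla HEK293T cells: 16 h compound, 37C; CellTiter-Glo added post-FRET read; luminescence after 30 min RT.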

Assay [5] can be described thus: qHTS assay to identify small molecule antagonists of the TGF-beta/Smad signaling pathway - cell viability counter screen (AID 1346824). Note: nearly all actives have a fitted effect of over 50% in size. Put shortly:
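SBE-bla HEK 293T cells, incubated overnight, then compound plus 0.25 ng/mL TGF-beta1 (stock added) for 5 hr at 37 C. Viability was read in the same wells by CellTiter-Glo luminescence after 30 min at room temperature.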

A short description of assay [6]: qHTS assay to identify small molecule agonists of the TGF-beta/Smad signaling pathway - cell viability counter screen (AID 1346829). Note: top concentration of the series differs between compounds; nearly all actives have a fitted effect of over 45% in size. In a few lines: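 HEK 293T SBE-bla line, 5 hr compound exposure at 37 C, multiplexed CellTiter-Glo viability read by luminescence.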
Assay [7] can be described thus: qHTS assay to identify small molecule agonists of the TGF-beta/Smad signaling pathway (AID 1346859; active = well fitted activation curve with a large enough effect in the signal ratio in the repeat runs, not every such curve was filed as active; the % refers to the signal ratio; note: series mostly up to about 77 µM). In a few lines: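 Stable Smad binding element-beta-lactamase HEK 293T cells; 5 hr compound exposure at 37 C under 5% CO2; 2 hr room-temperature substrate step; fluorescence excited at 405 nm, collected at 460 nm and 530 nm.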
Assay [8] has as its target Thyrotropin-releasing hormone receptor (Homo sapiens) (UniProt P34981). Put plainly: qHTS assay to identify small molecule antagonists of the thyrotropin-releasing hormone receptor (TRHR) signaling pathway (AID 1346877; active = well fitted inhibition curve with a large enough effect in the repeat runs, not every such curve was filed as active; note: series mostly up to about 51 µM). Put shortly: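 Antagonism is measured as suppression of the calcium response to 1 nM TRH in TRHR-HEK293 cells that have been dye-loaded for 2 h at 37 °C after overnight plating. Each compound is tested at 15 concentrations in triplicate.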

Assay [9] has the same target. Put plainly: qHTS assay to identify small molecule agonists of the thyrotropin-releasing hormone receptor (TRHR) signaling pathway (AID 1346891; calls by dose curve;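 note: HEK293 cells expressing TRHR with calcium dye readout; series mostly up to about 58 µM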). In a few lines:
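In 1536-format, 1500 TRHR-Hek293 cells per well grew 18 h, took up calcium dye for 2 h at 37 °C, received compound, and were read kinetically; 15-point titrations, triplicates.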

The nature of assay [10]: Human pregnane X receptor (PXR) small molecule agonists, qHTS cell viability counter screen (AID 1346977). Note: nearly all actives have a fitted effect of over 50% in size. Note: potency is the fitted concentration of half-maximal effect. In a few lines: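 Readout is CellTiter-Fluor fluorescence from PXR-Luc HepG2 cells. Plated cells rested 5hr, then were treated with compounds for 24hr at 37C and 5% CO2, with reagent present during the last hour.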

Unmarked numbers belong to inactive results. Results filed as inconclusive are left out. The source made the active and inactive calls. Unless noted, calls come from the whole dose curve; as a rule, active = well fitted curve in the direction sought with a large enough effect in the repeat runs; inconclusive = weak or mixed curves; inactive = no such curve, though single readings can be large; an effect the other way counts as inactive or inconclusive.

Chain of Thyrotropin-releasing hormone receptor (Homo sapiens) (P34981 whole entry, looked up): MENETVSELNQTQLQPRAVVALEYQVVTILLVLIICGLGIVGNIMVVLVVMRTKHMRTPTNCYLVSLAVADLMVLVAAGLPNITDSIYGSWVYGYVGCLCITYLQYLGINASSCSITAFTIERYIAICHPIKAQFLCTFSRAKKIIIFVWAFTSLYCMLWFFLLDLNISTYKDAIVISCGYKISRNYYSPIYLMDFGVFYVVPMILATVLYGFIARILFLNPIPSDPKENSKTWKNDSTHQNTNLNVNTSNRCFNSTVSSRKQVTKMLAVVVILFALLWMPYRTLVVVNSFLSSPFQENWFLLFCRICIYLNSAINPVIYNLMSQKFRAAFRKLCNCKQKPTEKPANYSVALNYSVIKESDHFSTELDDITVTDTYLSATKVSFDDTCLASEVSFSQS
Chain of Progesterone receptor (Homo sapiens) (P06401 whole entry, looked up): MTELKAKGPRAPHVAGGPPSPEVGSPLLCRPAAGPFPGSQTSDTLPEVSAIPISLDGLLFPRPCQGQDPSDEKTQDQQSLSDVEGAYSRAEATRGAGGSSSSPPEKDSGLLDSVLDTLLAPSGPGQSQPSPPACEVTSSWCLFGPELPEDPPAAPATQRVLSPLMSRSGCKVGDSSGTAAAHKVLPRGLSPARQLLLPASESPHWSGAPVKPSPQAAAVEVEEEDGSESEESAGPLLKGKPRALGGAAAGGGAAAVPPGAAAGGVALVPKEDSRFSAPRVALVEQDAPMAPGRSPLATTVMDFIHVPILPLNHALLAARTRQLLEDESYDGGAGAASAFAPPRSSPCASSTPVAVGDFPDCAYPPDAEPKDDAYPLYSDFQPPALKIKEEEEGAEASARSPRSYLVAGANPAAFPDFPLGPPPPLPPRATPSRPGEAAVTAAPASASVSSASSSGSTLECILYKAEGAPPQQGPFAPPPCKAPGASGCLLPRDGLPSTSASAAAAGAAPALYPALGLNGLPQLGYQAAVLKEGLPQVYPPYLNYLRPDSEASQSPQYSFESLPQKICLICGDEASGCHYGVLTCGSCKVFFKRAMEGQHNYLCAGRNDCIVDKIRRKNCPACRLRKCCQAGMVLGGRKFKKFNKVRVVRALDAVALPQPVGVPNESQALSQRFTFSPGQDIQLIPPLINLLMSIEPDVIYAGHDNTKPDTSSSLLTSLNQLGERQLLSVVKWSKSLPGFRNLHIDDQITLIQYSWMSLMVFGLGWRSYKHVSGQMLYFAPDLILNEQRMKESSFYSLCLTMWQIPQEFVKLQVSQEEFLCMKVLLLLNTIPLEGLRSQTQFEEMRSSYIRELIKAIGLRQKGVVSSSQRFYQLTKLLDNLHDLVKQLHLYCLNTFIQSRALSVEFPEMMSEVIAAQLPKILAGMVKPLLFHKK

Consider `CNC(=O)/C=C(\C)OP(=O)(OC)OC`, for which the Potency entry in assay [1], in assay [2], in [3], in [4], in assay [5] and in assay [6] was “inactive” each time. The Potency entry in assay [8], in assay [9] and in [10] was “inactive” throughout. For the same molecule, in assay [7], the result was inactive.

In the case of `CCOC(=O)Cc1ccccc1`, the Potency entry in assay [1], in assay [2], in assay [3], in [4], in assay [5] and in [6] was “inactive” each time. Also, the Potency entry in assay [8], in [9] and in [10] was “inactive” in each case. Also, the result in [7] was inactive.

With `CCN(CC)C(=O)N[C@@H]1C=C2c3cccc4[nH]cc(c34)C[C@@H]2N(C)C1`, the Potency entry in [1], in assay [2], in assay [3], in assay [4], in assay [5] and in [6] was “inactive” each time. Moreover, the Potency result in [8], in [9] and in assay [10] was “inactive” throughout. The outcome in assay [7] was inactive.

`O=C(Nc1ccc(F)cc1F)c1cccnc1Oc1cccc(C(F)(F)F)c1`: the Potency result in assay [1], in assay [2], in assay [3], in assay [4], in [5] and in assay [6] was “inactive” throughout. In addition, the Potency result in assay [8], in assay [9] and in [10] was “inactive” each time. Also, the call in assay [7] was inactive.

Turning to `Oc1ccc([C@H]2CNCc3c2ccc(O)c3O)cc1O`, the Potency entry in assay [1], in assay [2], in [3], in assay [4], in assay [5] and in [6] was “inactive” in each case. Besides, the Potency result in assay [8] and in assay [9] was “inactive” throughout. Further, the molecule was classed as inactive in assay [7].

With `c1cc[n+]2c(c1)-c1cccc[n+]1CC2`, the Potency entry in [1], in [2], in assay [3], in assay [4], in [5] and in assay [6] was “inactive” in each case. In addition, the Potency entry in [8] and in [9] was “inactive” throughout. Also, in assay [7], the result was inactive. Besides, in assay [10], the Potency was 13.3 µM (active).

As to `CN1[C@@H]2CC[C@H]1CC(O)C2` (stereo not given in full), the Potency result in [1], in [2], in assay [3], in assay [4], in assay [5] and in assay [6] was “inactive” each time. Further, the Potency result in assay [8], in [9] and in assay [10] was “inactive” each time. Besides, the result in assay [7] was inactive.

For `ClC(Cl)C(Cl)(Cl)Cl`, the Potency entry in assay [1], in [2], in [3], in assay [4], in [5] and in assay [6] was “inactive” throughout. The Potency result in [8], in assay [9] and in [10] was “inactive” each time. Moreover, in assay [7], the outcome was inactive.

In the case of `OCC(Br)CBr` (stereo not given), the Potency entry in assay [1], in assay [2], in [3], in [4], in assay [5] and in assay [6] was “inactive” each time. Also, the Potency entry in assay [10] was “inactive”. Moreover, the outcome in assay [7] was inactive.

Take `CN/C(=N\[N+](=O)[O-])NCc1cnc(Cl)s1`: the Potency entry in assay [1], in [2], in assay [3], in assay [4], in assay [5] and in assay [6] was “inactive” each time. Moreover, the Potency entry in [10] is “inactive”. Further, in assay [7], the result was inactive.

Regarding `CC(=O)[O-].CC(=O)[O-].CC(=O)[O-].[Cr+3]`, the Potency result in [1], in [2], in [3], in assay [4], in assay [5] and in assay [6] was “inactive” in each case. In addition, the Potency entry in assay [10] is “inactive”. The call in assay [7] was inactive.

`CNN`: the Potency result in assay [1], in assay [2], in assay [3], in assay [4], in assay [5] and in assay [6] was “inactive” in each case. The Potency entry in assay [10] is “inactive”. Also, in [7], the molecule was called inactive.

For `O=[N+]([O-])c1ccc(Cl)c(Cl)c1Cl`, the Potency result in assay [1], in [2], in assay [3], in [4], in assay [5] and in [6] was “inactive” in each case. Besides, the Potency entry in [8], in assay [9] and in [10] was “inactive” in each case. Further, in assay [7], the result was inactive.

With `Clc1cc(Cl)c(-c2cc(Cl)c(Cl)cc2Cl)cc1Cl`, the Potency entry in [1], in assay [3], in [4], in assay [5], in assay [6] and in assay [8] was “inactive” in each case. Also, the Potency result in assay [9] and in assay [10] was “inactive” in each case. The Potency in [2] is 10.2 µM (active). In addition, in assay [7], the call was inactive.

As for `CC(Cc1ccc(O)cc1)NCC(O)c1cc(O)cc(O)c1` (stereo not given), the Potency entry in assay [1], in [2], in assay [3], in assay [4], in [5] and in assay [6] was “inactive” each time. Moreover, the Potency entry in [8], in assay [9] and in assay [10] was “inactive” in each case. The molecule was called inactive in [7].

Consider `Oc1ccc(Cl)c(Cl)c1`, for which the Potency entry in assay [1], in [3], in assay [4], in [5], in assay [6] and in assay [8] was “inactive” throughout. Also, the Potency entry in [9] and in assay [10] was “inactive” each time. Besides, the Potency in [2] was 26.9 µM (active). In addition, in assay [7], the outcome was inactive.

For `CCC1COC(Cn2cncn2)(c2ccc(Cl)cc2Cl)O1` (stereo not given), the Potency result in assay [1], in assay [3], in assay [5], in [6], in assay [8] and in [9] was “inactive” each time. In [10], the Potency entry was “inactive”. Besides, in assay [2], the Potency was 27.3 µM (active). Also, the molecule was called inactive in assay [7].

`O=S(=O)(O)F`: the Potency entry in assay [1], in [2], in assay [3], in assay [4], in [6] and in [8] was “inactive” throughout. Further, the Potency result in assay [9] and in assay [10] was “inactive” throughout. Also, the outcome in [7] was inactive.

As to `O=[N+]([O-])C(Br)Br`, the Potency result in assay [1], in [2], in [3], in [4], in [5] and in assay [8] was “inactive” each time. In addition, the Potency result in assay [9] and in [10] was “inactive” in each case. In addition, the result in assay [7] was inactive.

As to `CSC(=O)c1c(C(F)F)nc(C(F)(F)F)c(C(=O)SC)c1CC(C)C`, the Potency result in assay [1], in assay [3], in assay [5], in assay [6], in assay [8] and in assay [9] was “inactive” each time. Besides, the Potency entry in [10] was “inactive”. Moreover, the Potency in [2] is 30.5 µM (active). The molecule was classed as inactive in assay [7].

With `NC(=O)C(Cl)Cl`, the Potency result in [1], in [2], in [3], in [4], in assay [5] and in [8] was “inactive” throughout. Moreover, the Potency result in [9] and in assay [10] was “inactive” in each case. Further, in assay [7], the molecule was called inactive.

Take `C=CCBr`: the Potency entry in assay [1], in [2], in [3], in [4], in [6] and in assay [8] was “inactive” in each case. In addition, the Potency result in assay [9] and in [10] was “inactive” throughout. Further, the call in [7] was inactive.

As for `Oc1ccc2[nH]cc(CCCCN3CC=C(c4ccccc4)CC3)c2c1`, the Potency entry in assay [1], in [2], in [3], in assay [4] and in [6] was “inactive” in each case. For the same molecule, the molecule was called inactive in [7].

In the case of `ClC1(Cl)C2(Cl)C3(Cl)C4(Cl)C(Cl)(Cl)C5(Cl)C3(Cl)C1(Cl)C5(Cl)C24Cl` (stereo not given), the Potency entry in assay [1], in assay [2], in [3], in assay [5], in assay [6] and in assay [8] was “inactive” in each case. The Potency result in assay [9] and in assay [10] was “inactive” each time. Further, in [7], the call was inactive.
